# Measurements as given in the supplement of paper PMC7156485.
# ± gives the standard deviation of the averaged measurements.
# Assays:
# Details in all cases: concentration: 10 µM; 24 h
# HCC1569 [1] = assay: cell number relative to DMSO (% of DMSO); higher = more cells (less growth inhibition / toxicity)
# Summary of the method: (§1)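 HCC1569 and TDF cells were seeded at 800 per well in 384-well plates in RPMI with 10% FBS and treated with compounds at 10 µM for 24 h at 37 °C, in triplicate. After fixation in 3.7% formaldehyde, cells were stained with a rabbit anti-H1.0 antibody, an AlexaFluor 647 secondary and DAPI, and six fields per well were imaged at ×10. H1.0 nuclear intensity or cell number is given as percent of the plate control, using the median of replicates, with HCC1569 values smoothed for positional effects.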
# TDF [2] = assay: as above
# Summary of the method: as §1
# TDF [3] = assay: H1.0 immunofluorescence intensity relative to DMSO (% of DMSO); higher = stronger H1.0 induction, active = 120 or more
# Summary of the method: as §1
# HCC1569 [4] = assay: H1.0 immunofluorescence intensity relative to DMSO (% of DMSO); higher = stronger H1.0 induction, active = 140 or more
# Summary of the method: as §1
# 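For H1.0 immunofluorescence intensity relative to DMSO in this document: TDF is a line of transformed human dermal fibroblasts of mesenchymal origin.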
# 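For cell number relative to DMSO in this document: TDF denotes transformed human dermal fibroblasts of mesenchymal origin.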
SMILES,cell number (HCC1569 [1]),cell number (TDF [2]),H1.0 immunofluorescence intensity (TDF [3]),H1.0 immunofluorescence intensity (HCC1569 [4])
CC(=O)O.CSC(N)=NCCCC(N)C(=O)O [S-Methyl-L-thiocitrulline acetate],99.4,108,92 (inactive),97.5 (inactive)
CC(=O)OCC(=O)[C@@]1(O)CC[C@H]2[C@@H]3CCC4=CC(=O)C=C[C@]4(C)[C@H]3[C@@H](O)C[C@@]21C,99.3,103,93.1 (inactive),101 (inactive)
Nc1nnc(-c2cccc(Cl)c2Cl)c(N)n1 [Lamotrigine],99.6 ± 2.1,105 ± 2,87.7 (inactive),101 (inactive)
Cc1onc(-c2ccccc2)c1C(=O)NC1C(=O)N2C1SC(C)(C)C2C(=O)[O-] (configuration not stated) [Oxacillin],99.8,105,91.4 (inactive),111 (inactive)
Oc1cc2c(c(Cl)c1O)CCNCC2c1ccccc1 (configuration not stated),99.5,87.8,85.5 (inactive),105 (inactive)
CCN(CC)CCOc1ccc(C(=C(Cl)c2ccccc2)c2ccccc2)cc1 [Clomiphene],99.9,88.3,98 (inactive),116 (inactive)
O=C(Nc1cccc2c(=O)cc(-c3nn[nH]n3)oc12)c1ccc(OCCCCc2ccccc2)cc1 [Pranlukast],101,110,101 (inactive),109 (inactive)
NC(=O)Nc1sc(-c2ccc(F)cc2)cc1C(N)=O [IKK-2 Inhibitor IV],80.1,103,95.8 (inactive),186 (active)
O=C(O)CCCCCCCC(=O)O [Azelaic acid],102,101,98.2 (inactive),89.8 (inactive)
"CCCCCC=CCC=CCC=CCC1OC1CCCC(=O)O (configuration not stated) [5,6-Epoxyeicosatrienoic acid]",101,108,89.4 (inactive),103 (inactive)
CC(C)(C#N)c1cc(Cn2cncn2)cc(C(C)(C)C#N)c1 [Anastrozole],102,101,99.4 (inactive),102 (inactive)
"CCCCCCCCCCCC1N[C@H](C(=O)O)CS1 (stereo partly drawn) [(4R)-2-undecyl-1,3-thiazolidine-4-carboxylic acid]",98.7,105,95.5 (inactive),96.9 (inactive)
N[C@@H](Cc1cc(I)c(Oc2cc(I)c(O)c(I)c2)c(I)c1)C(=O)O [L-thyroxine],103,89.5,97.6 (inactive),96.6 (inactive)
